In PubChem BioAssay (Tox21):
Results filed as inconclusive are left out. The source made the active and inactive calls. Unless noted, calls follow the shape of the dose curve; as a rule, active = well fitted curve in the direction sought with a large enough effect in the repeat runs; inconclusive = weak or mixed curves; inactive = no such curve, though single readings can be large; an effect the other way counts as inactive or inconclusive.

Legend:
[1] = qHTS RealTime-Glo MT Cell Viability Assay in HEK293 cells - 24 hour (AID 1224886); also: top concentration of the series differs between compounds; nearly all actives have a fitted effect of over 50% in size
In short: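 Assay medium contained NanoLuc luciferase plus cell-permeant prosubstrate, added with HEK293 cells at 600 cells/well. After 5 h at 37 C/5% CO2 compounds were added; plates stayed at 37 C for 40 h with serial luminescence reads.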

[2] = qHTS RealTime-Glo MT Cell Viability Assay in HEK293 cells - 8 hour (AID 1224887); also: top concentration of the series differs between compounds; nearly all actives have a fitted effect of over 50% in size
In short: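 Viable HEK293 cells reduce a cell-permeant prosubstrate; the product diffuses out and is consumed by NanoLuc in the medium to give light. Compounds went in after a 5 h incubation and plates were read over the treatment course.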

[3] = A CellTox Green Cytotoxicity Assay to monitor cytotoxicity in HEK293 cells - 16 hour (AID 1224888); also: nearly all actives have a fitted effect of over 35% in size
In short: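 Fluorescence intensity, read at 0, 8, 16, 24, 32 and 40 h of compound treatment, reflected dye binding to DNA of dead HEK293 cells; compounds (23 nL, DMSO) were added 5 h after plating cells with reagent.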

[4] = qHTS RealTime-Glo MT Cell Viability Assay in HepG2 cells - 0 hour (AID 1224889); also: nearly all actives have a fitted effect of over 50% in size
In short: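 qHTS, HepG2, 600 cells/well, RealTime-Glo (NanoLuc + prosubstrate) added with cells; 5 h preincubation; DMSO compound addition; 37 C; luminescence at 0/8/16/24/32/40 h.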

[5] = A CellTox Green Cytotoxicity Assay to monitor cytotoxicity in HepG2 cells - 8 hour (AID 1224890); also: nearly all actives have a fitted effect of over 45% in size
In short: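 Using 1536-well format, dye-containing HepG2 suspension was seeded, allowed 5 h at 37 C/5% CO2, dosed by pintool with compounds, positive and negative controls, and imaged for fluorescence across 40 h.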

[6] = qHTS assay to identify small molecule antagonists of the estrogen receptor alpha (ER-alpha) signaling pathway using the BG1 cell line in the presence of 0.1 nM 17-beta-estradiol - cell viability counter screen (AID 1259241); also: nearly all actives have a fitted effect of over 40% in size
In short: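 Estradiol-stimulated (0.1 nM) VM7Luc4E2 cells exposed to compounds 22 hr; viability measured by fluorescence of cleaved CellTiter-Fluor substrate after 30 min.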

[7] = qHTS assay to identify small molecule antagonists of the androgen receptor (AR) signaling pathway using the MDA cell line in the presence of 0.5 nM R1881 - cell viability counter screen (AID 1259242); also: nearly all actives have a fitted effect of over 45% in size
In short: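 Viability of MDA-kb2 cells was multiplexed with the luciferase AR readout; after 16 hr with compounds and R1881 at 0.5 nM final, CellTiter-Fluor fluorescence was recorded.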

[8] = biological target: Estrogen receptor (Homo sapiens) (UniProt P03372); assay: qHTS assay to identify small molecule antagonists of the estrogen receptor alpha (ER-alpha) signaling pathway using the BG1 cell line in the presence of 0.1 nM 17-beta-estradiol (AID 1259244); also: nearly all actives have a fitted effect of over 50% in size
In short: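 Estradiol at 0.1 nM (final) stimulates the endogenous ER-alpha of VM7Luc4E2 cells carrying an ERE-driven luciferase; compounds are co-incubated 22 h at 37C and luciferase output quantified by luminescence.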

[9] = qHTS assay to identify small molecule HDAC inhibitors (AID 1259364);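 also: wild-type HCT-116 cells with endogenous class I/II HDAC activity; top concentration of the series differs between compounds; nearly all actives have a fitted effect of over 45% in size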
In short: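 Read-out: luminescence of HDAC-Glo I/II reagent, 30 min RT, reflecting class I/II deacetylase activity in whole HCT-116 cells pre-exposed 2 h to DMSO-dissolved compounds.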

[10] = qHTS assay to identify small molecule HDAC inhibitors - cell viability counter screen (AID 1259365)
In short: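 After overnight seeding at 1,500 cells per well, wild-type HCT-116 cultures took up compounds in DMSO for 2hr at 37 C. Viable cell content came from luminescence with CellTiter-Glo.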

[11] = qHTS assay to identify small molecule agonists of the sonic hedgehog signaling (Shh) pathway - cell viability counter screen (AID 1259366); also: nearly all actives have a fitted effect of over 50% in size
In short: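 Same-well cytotoxicity read. Gli1-Luc reporter 3T3 cells; compounds 24hr, 37C/5% CO2; CellTiter-Fluor fluorescence.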

[12] = qHTS assay to identify small molecule antagonists of the sonic hedgehog signaling (Shh) pathway - cell viability counter screen (AID 1259367); also: nearly all actives have a fitted effect of over 55% in size
In short: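 Using CellTiter-Fluor, viability of Gli1-Luc reporter 3T3 cells is read by fluorescence in the wells used for the Shh luciferase assay. Treatment lasts 23 hr with conditioned medium, then reagent 1 hr at 37C.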

[13] = qHTS assay to identify small molecule antagonists of the sonic hedgehog signaling (Shh) pathway (AID 1259369; calls by dose curve; also: nearly all actives have a fitted effect of over 45% in size)
In short: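 For antagonist detection, the reporter line received test compounds together with conditioned medium, incubated 24hr at 37 C, 5% CO2, then luminescence was recorded following 30min room-temperature luciferase reagent incubation.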

[14] = biological target: Estrogen receptor beta (Homo sapiens) (UniProt Q92731); assay: qHTS assay to identify small molecule agonists of the estrogen receptor beta (ER-beta) signaling pathway (AID 1259377; active = well fitted activation curve with a large enough effect in the signal ratio in the repeat runs, not every such curve was filed as active; the % refers to the signal ratio)
In short: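 Read-out: beta-lactamase FRET fluorescence. Cell line: ER-beta-UAS-bla HEK293T in 2% charcoal-stripped FBS. Exposure: 16 hr at 37C. Substrate step: 2 h at room temperature.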

[15] = biological target: Estrogen receptor beta (Homo sapiens) (UniProt Q92731); assay: qHTS assay to identify small molecule antagonists of the estrogen receptor beta (ER-beta) signaling pathway (AID 1259378; active = well fitted inhibition curve with a large enough effect in the signal ratio in the repeat runs, not every such curve was filed as active; the % refers to the signal ratio)
In short: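 Antagonist mode: compounds added to beta-lactamase reporter HEK293T ER-beta-UAS cells stimulated with E2 (1nM final), 16 hr at 37C. LiveBLAzer B/G FRET substrate, 2 hours room temperature, fluorescence read-out.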

[16] = qHTS assay to identify small molecule agonists of the estrogen receptor beta (ER-beta) signaling pathway - cell viability counter screen (AID 1259380); also: nearly all actives have a fitted effect of over 30% in size
In short: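 CellTiter-Glo read, 30 min RT, same wells as bla assay; cells ER-beta-UAS-bla HEK293T; 16 hr compound, 37C; medium 2% charcoal-stripped FBS.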

[17] = qHTS assay to identify small molecule agonists of the androgen receptor (AR) signaling pathway in the presence of an antagonist - cell viability counter screen (AID 1259379);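 also: MDA-kb2 human breast cancer cells carrying an MMTV luciferase reporter; series mostly up to about 92 µM; nearly all actives have a fitted effect of over 25% in size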
In short: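 Seed MDA-kb2 at 3,000 cells/well; incubate 5 hr, 37C, 0% CO2. Add nilutamide to 3.0uM final, then pin compounds at 15 concentrations. Incubate 16 hr. Add CellTiter-Fluor at 15 hr, read fluorescence after 1 hr.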

[18] = qHTS assay to identify small molecule agonists of the sonic hedgehog signaling (Shh) pathway (AID 1259368; calls by dose curve;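 also: NIH/3T3-derived 3T3Gli1-Luc cells carrying a stable Gli1-driven firefly luciferase reporter; series mostly up to about 92 µM; nearly all actives have a fitted effect of over 15% in size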)
In short: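 A Gli1 transcriptional response element controlled firefly luciferase in 3T3Gli1-Luc cells. Compounds and a positive control were added 4 hr after plating, and cells were incubated a further 24 hr at 37 C before luminescence detection.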

[19] = biological target: Androgen receptor (Homo sapiens) (UniProt P10275); assay: qHTS assay to identify small molecule antagonists of the androgen receptor (AR) signaling pathway using the MDA cell line in the presence of 0.5 nM R1881 (AID 1259243); also: nearly all actives have a fitted effect of over 50% in size
In short: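 Reporter cells cultured without CO2 receive test chemicals, then 0.5 nM R1881 final; after 16 hr at 37C, ONE-Glo is added and light output recorded.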

[20] = qHTS assay to identify small molecule phospholipidosis (PLD) inducers (AID 1259344; active = well fitted curve in the direction sought with a large enough effect; an effect the other way counts as inactive or inconclusive)
In short: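 Fluorescent phospholipid staining (LipidTOX Red) measured by automated microscopy in fixed HepG2 cells after 24 h treatment; nuclei counterstained with Hoechst 33342; amiodarone as reference inducer.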

Measured: Potency

Sequence of Estrogen receptor (Homo sapiens) (P03372 whole entry, looked up): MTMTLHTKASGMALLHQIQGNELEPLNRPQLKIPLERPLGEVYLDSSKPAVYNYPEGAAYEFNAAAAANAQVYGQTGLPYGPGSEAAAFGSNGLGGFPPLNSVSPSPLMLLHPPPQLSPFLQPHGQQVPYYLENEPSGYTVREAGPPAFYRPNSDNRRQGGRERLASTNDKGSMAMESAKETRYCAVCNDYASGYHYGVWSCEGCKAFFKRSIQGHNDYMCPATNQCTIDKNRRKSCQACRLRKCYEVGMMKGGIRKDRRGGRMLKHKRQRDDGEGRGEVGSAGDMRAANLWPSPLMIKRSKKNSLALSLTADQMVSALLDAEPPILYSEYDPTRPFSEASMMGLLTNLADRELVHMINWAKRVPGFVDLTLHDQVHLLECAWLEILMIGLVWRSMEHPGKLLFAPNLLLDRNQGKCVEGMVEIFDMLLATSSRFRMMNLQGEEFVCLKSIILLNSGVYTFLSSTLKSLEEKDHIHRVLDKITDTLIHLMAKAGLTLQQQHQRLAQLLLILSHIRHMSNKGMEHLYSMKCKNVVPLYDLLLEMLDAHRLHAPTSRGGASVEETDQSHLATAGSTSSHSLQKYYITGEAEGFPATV
Sequence of Estrogen receptor beta (Homo sapiens) (Q92731 whole entry, looked up): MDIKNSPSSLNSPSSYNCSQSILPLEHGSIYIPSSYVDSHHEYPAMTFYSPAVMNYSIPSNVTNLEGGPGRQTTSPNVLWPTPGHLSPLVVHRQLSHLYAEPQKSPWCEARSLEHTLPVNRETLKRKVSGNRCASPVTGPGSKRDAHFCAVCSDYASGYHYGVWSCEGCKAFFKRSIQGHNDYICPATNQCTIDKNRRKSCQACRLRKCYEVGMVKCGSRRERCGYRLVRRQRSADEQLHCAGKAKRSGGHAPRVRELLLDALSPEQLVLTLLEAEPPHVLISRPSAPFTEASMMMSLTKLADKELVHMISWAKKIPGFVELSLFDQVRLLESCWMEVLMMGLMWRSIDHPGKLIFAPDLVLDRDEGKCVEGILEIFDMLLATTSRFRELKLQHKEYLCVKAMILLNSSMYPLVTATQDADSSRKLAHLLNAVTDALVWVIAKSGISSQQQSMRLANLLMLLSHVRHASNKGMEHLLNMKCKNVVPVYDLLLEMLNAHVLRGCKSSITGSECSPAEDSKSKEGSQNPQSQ
Sequence of Androgen receptor (Homo sapiens) (P10275 whole entry, looked up): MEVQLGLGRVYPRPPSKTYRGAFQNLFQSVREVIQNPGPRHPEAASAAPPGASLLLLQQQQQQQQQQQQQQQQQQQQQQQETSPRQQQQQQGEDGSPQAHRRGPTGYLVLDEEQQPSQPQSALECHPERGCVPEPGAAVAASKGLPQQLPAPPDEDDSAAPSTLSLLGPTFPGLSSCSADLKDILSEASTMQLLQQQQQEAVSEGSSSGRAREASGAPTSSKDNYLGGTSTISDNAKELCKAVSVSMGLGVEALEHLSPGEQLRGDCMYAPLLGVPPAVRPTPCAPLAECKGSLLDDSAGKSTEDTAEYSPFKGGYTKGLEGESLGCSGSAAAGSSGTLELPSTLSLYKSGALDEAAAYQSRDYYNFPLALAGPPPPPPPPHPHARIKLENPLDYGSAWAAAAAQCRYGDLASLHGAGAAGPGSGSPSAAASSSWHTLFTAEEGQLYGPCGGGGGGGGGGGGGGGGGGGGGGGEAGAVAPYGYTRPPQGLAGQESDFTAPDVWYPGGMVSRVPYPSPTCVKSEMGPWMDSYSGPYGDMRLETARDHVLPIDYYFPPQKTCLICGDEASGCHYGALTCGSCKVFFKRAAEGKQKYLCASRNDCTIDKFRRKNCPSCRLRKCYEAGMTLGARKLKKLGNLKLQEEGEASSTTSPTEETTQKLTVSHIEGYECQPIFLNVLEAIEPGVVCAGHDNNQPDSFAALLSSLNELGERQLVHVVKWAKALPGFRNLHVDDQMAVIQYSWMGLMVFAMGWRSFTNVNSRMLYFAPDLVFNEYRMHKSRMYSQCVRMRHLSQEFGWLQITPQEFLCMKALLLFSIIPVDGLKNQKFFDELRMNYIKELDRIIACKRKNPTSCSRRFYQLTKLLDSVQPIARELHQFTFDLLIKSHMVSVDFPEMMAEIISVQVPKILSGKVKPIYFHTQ

CC(C)(C)NCCO
inactive: [1] | [2] | [3] | [4] | [5] | [6] | [7] | [8] | [9] | [10] | [11] | [12] | [13] | [14] | [15] | [16]

CC(=O)N(CC(O)CO)c1c(I)c(C(=O)NCC(O)CO)c(I)c(C(=O)NCC(O)CO)c1I (stereo not given)
inactive: [1] | [2] | [3] | [4] | [5] | [6] | [7] | [8] | [9] | [10] | [13] | [17] | [16]

CC(Cl)COP(=O)(OCC(C)Cl)OCC(C)Cl (stereo not given)
inactive: [1] | [2] | [3] | [4] | [5] | [6] | [7] | [8] | [9] | [10] | [11] | [12] | [18] | [13] | [14] | [15] | [17] | [16]

CCN(CC)C(=O)C1CN2CCc3cc(OC)c(OC)cc3C2CC1OC(C)=O (stereo not given)
inactive: [1] | [2] | [3] | [4] | [5] | [6] | [7] | [19] | [10] | [11] | [12] | [18] | [13] | [17] | [16]

NC(=O)NC(=O)Cc1ccccc1
inactive: [1] | [2] | [3] | [4] | [5] | [6] | [7] | [8] | [20] | [9] | [10] | [11] | [12] | [18] | [13] | [14] | [15] | [17] | [16]

CN(C)CCOCCN(C)CCO
inactive: [1] | [2] | [3] | [4] | [5] | [6] | [7] | [8] | [9] | [10] | [12] | [18] | [13] | [17] | [16]

O=C(O)/C=C/c1ccccc1
inactive: [1] | [2] | [3] | [4] | [5] | [6] | [7] | [8] | [20] | [10] | [11] | [12] | [18] | [13] | [17] | [16]

CCCOC(=O)CCCCC(=O)OCCC
inactive: [1] | [2] | [3] | [4] | [5] | [6] | [7] | [8] | [9] | [10] | [11] | [12] | [18] | [13] | [14] | [15] | [17] | [16]
